Experiments:
Experiment in all cases: log2 ratio of Biotin-Ahx-Ub-VS probe labelling (fragment/DMSO); higher = less target engagement (more negative = stronger competition), active = hit call of the paper (q ≤ 0.05, log2 ratio ≤ -1)
Details in all cases: compound concentration: 200 uM; treatment time: 3 h
USP34 = USP34 (UniProt Q70CQ2)
Method in brief: (§1)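 Fragment (200 µM) or vehicle was incubated for 3 h with triplicate HEK293T lysate samples of 495 µg, which were then treated with Biotin-Ahx-Ub-VS at 0.5 µM final for 1 h. Labelled DUBs were enriched on NeutrAvidin, digested with LysC and trypsin, and analysed by diaPASEF LC-MS/MS. Values are average log2 fragment/vehicle ratios from an unpaired t-test on global-median-normalised Spectronaut label-free quantities, using proteins with ≥2 unique peptides.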

USP36 = molecular target: T1, USP36 (UniProt Q9P275)
T1 sequence (whole entry): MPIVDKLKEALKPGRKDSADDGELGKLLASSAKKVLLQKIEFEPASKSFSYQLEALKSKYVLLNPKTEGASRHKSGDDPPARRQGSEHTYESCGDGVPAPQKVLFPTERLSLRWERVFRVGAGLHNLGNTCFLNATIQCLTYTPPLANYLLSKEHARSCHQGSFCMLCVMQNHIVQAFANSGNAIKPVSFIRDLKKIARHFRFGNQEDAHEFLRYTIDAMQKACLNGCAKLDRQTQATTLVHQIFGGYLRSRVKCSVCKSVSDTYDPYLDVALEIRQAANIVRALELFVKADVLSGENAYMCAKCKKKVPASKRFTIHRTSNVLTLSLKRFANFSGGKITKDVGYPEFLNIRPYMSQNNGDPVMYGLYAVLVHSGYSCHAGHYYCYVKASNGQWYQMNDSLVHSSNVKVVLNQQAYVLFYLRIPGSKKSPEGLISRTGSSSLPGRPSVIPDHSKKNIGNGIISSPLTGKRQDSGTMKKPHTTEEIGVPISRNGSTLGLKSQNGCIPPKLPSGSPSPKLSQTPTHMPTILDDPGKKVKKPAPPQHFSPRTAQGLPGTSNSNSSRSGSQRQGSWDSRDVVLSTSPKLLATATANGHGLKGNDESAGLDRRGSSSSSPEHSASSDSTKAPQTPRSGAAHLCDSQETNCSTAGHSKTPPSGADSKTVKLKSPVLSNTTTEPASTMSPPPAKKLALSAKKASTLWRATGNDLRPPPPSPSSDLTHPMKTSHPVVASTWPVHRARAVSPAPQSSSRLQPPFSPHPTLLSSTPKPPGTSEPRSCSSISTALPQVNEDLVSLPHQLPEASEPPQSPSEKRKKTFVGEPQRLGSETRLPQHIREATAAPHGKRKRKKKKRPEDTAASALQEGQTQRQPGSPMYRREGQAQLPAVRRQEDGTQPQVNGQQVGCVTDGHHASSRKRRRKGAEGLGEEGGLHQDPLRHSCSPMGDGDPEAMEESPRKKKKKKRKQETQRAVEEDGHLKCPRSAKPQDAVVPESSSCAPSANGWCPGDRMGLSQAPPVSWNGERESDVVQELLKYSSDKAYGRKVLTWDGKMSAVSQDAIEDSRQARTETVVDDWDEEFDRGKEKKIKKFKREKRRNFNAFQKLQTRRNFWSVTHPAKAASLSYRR
Method in brief: as §1

USP38 = molecular target: T2, USP38 (UniProt Q8NB14)
T2 sequence (whole entry): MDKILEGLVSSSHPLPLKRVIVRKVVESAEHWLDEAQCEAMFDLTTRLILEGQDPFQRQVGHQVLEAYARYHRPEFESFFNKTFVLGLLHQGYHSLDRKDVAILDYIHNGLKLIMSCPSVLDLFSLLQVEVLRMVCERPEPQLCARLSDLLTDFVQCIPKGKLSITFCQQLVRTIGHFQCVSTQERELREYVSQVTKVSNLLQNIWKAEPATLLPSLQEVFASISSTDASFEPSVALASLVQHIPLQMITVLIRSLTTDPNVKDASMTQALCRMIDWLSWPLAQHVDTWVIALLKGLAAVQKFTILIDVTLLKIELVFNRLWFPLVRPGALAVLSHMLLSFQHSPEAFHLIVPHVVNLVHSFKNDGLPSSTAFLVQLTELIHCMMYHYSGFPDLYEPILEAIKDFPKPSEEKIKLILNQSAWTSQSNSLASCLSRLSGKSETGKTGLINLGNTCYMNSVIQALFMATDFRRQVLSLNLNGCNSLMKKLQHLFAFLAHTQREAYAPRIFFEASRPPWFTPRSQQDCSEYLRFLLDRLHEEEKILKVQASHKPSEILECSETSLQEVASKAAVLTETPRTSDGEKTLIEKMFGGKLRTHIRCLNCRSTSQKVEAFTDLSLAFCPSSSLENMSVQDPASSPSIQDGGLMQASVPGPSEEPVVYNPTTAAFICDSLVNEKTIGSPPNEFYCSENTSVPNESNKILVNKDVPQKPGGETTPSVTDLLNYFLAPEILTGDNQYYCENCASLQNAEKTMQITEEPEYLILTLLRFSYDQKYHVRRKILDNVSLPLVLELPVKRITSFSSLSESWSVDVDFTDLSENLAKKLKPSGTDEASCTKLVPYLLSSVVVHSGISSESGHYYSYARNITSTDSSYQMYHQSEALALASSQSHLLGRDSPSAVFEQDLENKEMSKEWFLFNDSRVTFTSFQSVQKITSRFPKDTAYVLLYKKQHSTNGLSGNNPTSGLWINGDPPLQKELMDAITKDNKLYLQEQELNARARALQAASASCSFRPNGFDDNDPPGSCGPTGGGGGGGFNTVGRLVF
Method in brief: as §1

USP39 = molecular target: T3, USP39 (UniProt Q53GS9)
T3 sequence (whole entry): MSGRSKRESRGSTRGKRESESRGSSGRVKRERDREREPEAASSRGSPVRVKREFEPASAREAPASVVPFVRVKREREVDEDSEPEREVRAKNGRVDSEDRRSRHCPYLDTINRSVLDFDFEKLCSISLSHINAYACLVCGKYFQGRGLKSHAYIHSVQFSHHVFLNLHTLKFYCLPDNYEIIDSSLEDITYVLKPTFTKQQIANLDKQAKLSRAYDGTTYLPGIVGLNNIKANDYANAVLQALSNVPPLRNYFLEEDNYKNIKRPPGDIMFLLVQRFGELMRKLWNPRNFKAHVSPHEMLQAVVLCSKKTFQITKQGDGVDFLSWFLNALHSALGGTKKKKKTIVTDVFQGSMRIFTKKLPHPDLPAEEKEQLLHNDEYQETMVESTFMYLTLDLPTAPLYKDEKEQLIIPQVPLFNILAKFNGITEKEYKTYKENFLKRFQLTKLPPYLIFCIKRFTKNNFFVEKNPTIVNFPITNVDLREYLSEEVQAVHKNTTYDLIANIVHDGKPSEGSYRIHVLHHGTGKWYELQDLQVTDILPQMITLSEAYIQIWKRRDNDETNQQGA
Method in brief: as §1

USP4 = molecular target: T4, USP4 (UniProt Q13107)
T4 sequence (whole entry): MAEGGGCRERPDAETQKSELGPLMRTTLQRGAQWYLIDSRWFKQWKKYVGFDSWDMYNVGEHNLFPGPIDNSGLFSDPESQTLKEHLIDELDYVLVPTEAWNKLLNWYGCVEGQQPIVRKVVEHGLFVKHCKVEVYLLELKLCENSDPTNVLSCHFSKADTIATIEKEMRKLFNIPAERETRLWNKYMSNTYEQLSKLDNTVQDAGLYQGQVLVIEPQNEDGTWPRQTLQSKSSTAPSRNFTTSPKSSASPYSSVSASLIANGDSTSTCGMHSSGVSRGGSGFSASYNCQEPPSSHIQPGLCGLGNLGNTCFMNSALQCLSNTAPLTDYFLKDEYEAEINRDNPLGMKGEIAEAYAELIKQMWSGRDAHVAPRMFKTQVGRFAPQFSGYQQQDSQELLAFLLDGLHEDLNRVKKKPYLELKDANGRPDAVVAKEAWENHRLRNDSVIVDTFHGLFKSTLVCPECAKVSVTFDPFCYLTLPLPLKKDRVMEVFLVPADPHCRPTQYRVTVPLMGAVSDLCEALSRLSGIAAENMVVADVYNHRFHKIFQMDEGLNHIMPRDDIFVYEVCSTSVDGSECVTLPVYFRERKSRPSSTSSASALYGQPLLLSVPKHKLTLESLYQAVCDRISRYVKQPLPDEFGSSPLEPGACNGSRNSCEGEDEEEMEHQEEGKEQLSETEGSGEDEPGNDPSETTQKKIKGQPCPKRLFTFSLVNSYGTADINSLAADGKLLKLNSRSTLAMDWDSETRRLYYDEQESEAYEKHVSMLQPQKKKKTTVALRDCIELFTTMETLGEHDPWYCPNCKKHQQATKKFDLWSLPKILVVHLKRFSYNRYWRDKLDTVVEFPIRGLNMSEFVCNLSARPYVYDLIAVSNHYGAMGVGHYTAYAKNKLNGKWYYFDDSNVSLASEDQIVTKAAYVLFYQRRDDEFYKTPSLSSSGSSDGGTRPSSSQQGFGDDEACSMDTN
Method in brief: as §1

Measured: log2 ratio of Biotin-Ahx-Ub-VS probe labelling

Chain of USP34 (Q70CQ2 whole entry, the tested form may be a part): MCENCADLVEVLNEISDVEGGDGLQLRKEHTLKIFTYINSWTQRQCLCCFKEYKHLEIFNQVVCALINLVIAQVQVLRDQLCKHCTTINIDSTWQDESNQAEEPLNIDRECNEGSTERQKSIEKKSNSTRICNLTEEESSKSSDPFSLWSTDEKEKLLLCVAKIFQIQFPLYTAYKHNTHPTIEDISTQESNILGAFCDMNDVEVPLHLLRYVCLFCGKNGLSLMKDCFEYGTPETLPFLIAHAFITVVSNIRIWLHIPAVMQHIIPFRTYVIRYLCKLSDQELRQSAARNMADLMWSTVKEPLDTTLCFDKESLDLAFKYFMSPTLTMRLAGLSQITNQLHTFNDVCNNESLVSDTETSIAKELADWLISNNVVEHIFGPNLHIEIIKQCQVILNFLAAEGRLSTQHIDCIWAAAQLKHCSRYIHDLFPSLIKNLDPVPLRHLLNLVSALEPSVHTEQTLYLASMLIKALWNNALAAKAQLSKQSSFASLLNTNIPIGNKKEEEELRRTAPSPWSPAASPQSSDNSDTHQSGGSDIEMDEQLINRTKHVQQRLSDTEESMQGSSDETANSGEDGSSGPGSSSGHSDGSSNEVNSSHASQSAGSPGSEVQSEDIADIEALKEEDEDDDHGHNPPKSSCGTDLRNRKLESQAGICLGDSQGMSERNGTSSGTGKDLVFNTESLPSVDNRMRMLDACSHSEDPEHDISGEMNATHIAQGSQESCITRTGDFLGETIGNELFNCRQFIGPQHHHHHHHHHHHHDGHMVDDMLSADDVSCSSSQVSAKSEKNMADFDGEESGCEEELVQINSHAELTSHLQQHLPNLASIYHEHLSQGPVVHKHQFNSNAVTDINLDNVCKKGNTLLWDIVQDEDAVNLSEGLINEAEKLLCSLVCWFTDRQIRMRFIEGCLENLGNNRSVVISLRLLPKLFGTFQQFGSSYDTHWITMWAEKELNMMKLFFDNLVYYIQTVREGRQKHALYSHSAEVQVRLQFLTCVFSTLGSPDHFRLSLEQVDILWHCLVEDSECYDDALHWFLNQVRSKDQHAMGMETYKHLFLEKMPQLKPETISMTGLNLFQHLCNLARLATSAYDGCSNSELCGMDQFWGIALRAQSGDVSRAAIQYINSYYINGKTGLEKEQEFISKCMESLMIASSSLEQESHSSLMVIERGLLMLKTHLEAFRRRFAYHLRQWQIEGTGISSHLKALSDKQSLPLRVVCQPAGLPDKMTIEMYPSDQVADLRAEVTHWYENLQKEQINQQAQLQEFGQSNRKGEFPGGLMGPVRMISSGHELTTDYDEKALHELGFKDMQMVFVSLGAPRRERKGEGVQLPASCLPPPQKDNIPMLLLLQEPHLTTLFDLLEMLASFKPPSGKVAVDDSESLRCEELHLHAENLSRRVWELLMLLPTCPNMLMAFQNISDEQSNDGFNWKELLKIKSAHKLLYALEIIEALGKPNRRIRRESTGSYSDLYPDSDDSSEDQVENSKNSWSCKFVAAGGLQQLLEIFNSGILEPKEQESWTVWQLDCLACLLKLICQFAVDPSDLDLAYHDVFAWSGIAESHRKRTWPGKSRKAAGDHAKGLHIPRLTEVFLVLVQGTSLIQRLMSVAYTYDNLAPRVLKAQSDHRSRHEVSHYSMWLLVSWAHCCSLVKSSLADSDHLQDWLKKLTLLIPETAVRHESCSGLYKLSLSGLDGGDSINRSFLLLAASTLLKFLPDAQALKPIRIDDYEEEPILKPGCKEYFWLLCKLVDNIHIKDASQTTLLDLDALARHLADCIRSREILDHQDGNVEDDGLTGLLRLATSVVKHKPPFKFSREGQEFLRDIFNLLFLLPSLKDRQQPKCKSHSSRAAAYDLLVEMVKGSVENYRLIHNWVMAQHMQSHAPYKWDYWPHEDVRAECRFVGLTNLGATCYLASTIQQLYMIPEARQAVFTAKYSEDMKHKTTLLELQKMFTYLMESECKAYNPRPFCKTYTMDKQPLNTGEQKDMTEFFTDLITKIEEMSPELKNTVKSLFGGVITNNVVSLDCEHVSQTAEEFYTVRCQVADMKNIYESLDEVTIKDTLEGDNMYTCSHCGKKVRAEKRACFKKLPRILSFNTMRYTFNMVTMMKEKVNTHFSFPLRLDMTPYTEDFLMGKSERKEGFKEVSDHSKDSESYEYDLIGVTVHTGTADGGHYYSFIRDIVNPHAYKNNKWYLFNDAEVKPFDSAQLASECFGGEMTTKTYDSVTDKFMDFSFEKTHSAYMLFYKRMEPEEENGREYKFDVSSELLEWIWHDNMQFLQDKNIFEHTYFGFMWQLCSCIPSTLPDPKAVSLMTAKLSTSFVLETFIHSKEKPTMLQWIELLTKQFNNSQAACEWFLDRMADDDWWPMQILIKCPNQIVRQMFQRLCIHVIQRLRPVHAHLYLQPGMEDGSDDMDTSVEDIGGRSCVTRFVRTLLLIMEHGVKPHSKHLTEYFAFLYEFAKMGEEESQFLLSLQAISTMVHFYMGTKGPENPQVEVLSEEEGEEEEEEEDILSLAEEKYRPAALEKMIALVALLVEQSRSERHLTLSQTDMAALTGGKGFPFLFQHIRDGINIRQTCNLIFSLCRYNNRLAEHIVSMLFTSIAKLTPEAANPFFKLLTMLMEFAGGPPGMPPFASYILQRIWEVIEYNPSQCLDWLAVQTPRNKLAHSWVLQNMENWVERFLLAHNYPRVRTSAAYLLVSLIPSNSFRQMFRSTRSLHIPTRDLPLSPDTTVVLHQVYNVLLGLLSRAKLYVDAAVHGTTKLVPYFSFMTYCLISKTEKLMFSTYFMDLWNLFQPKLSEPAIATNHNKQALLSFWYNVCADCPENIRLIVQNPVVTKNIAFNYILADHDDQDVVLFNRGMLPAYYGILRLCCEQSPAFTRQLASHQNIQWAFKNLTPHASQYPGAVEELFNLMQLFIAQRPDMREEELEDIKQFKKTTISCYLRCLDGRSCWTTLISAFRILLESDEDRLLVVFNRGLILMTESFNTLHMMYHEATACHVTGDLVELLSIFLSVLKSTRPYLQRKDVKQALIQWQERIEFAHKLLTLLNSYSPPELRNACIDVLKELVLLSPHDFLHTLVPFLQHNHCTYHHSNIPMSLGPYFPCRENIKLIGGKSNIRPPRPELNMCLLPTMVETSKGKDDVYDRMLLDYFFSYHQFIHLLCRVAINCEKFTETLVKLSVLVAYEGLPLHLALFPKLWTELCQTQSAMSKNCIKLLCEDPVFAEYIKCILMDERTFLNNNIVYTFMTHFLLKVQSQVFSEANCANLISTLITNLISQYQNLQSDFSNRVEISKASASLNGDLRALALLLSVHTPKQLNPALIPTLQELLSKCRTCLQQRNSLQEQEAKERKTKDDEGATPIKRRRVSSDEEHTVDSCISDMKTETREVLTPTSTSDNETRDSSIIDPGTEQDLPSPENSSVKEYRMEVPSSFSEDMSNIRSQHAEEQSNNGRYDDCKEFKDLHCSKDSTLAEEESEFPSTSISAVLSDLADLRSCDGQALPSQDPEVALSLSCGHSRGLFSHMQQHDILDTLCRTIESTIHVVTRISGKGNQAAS

O=C(CCl)N1CCCCC12CCOCC2
inactive: USP34 -0.284 | USP36 -0.239 | USP38 -0.4 | USP39 -0.243 | USP4 -0.266
